NPC1 promoter act: activates the NPC1 promoter. Huh7 NPC1 promoter luciferase reporter, 24 h. Potency, µM (series often up to 9.22 µM), for inactives: top-dose activation, most hits filed as activators. hit rate 2.4% among 320,000. AID 485313; note: % of control where 0% means no effect; nearly all actives have a fitted effect of over 60% in size
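Compounds in DMSO were transferred onto Huh7 NPC1-luciferase reporter cells pre-incubated 2 h; after 24 h at 37 °C, Amplite reagent was dispensed and luminescence recorded 10 min later.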
Rab9 prom act: Rab9 promoter activation; Huh7 Rab9 promoter-luciferase reporter, luminescence, 24 h; Potency, µM (top dose mostly 9.22 µM), inactives show at the highest dose activation, negative = inhibition, most hits filed as activators; hit rate 2.8% among 320,000; AID 485297; note: % of control where 0% means no effect; nearly all actives have a fitted effect of over 60% in size
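Huh7 cells stably carrying Rab9 promoter–luciferase reporter, plated 1500 cells/well, compound added after 2 h and incubated 24 h at 37 °C; luciferase luminescence then read after 10 min with detection reagent.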
FLuc counter: counter-screen for miR-21 project: firefly luciferase inhibitors or activators; Potency, µM (titrated, usually from 57.5 µM), for inactives: at the top dose activity change, negative = inhibition, hits mostly inhibitors; hit rate 6.9% among 360,000; purified FLuc, Km substrates, luminescence inhibition;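 note: plate controls were vehicle for no effect and reference inhibitor for full effect; nearly all actives have a fitted effect of over 55% in size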
Target sequence (P08659 whole entry, looked up): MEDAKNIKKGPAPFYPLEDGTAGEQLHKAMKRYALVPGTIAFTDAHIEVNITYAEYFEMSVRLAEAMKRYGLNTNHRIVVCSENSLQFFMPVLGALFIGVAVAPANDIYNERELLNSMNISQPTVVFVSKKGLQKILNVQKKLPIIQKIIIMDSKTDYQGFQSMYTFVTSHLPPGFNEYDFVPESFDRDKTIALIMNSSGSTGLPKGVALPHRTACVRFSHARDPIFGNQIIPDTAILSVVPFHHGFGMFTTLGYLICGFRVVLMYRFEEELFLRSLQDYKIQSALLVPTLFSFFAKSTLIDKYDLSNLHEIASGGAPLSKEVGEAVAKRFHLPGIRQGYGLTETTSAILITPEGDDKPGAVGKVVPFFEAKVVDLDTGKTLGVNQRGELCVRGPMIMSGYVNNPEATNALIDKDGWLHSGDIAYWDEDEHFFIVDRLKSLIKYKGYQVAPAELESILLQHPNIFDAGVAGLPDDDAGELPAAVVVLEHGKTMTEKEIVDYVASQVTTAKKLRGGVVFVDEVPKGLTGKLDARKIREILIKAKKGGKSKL
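Purified P. pyralis luciferase, 10 nM final, with Km-level 10 uM D-luciferin and 10 uM ATP in 50 mM Tris acetate pH 7.5, 10 mM Mg acetate, 0.01% Tween-20, 0.05% BSA; 6-point qHTS titration about 60 µM downward; luminescence read.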
SMN2 splice enh: enhancers of SMN2 splice variant expression. HEK293 SMN2-luciferase splicing reporter, luminescence, 30-36 h. Potency, µM (series often up to 46.1 µM), for inactives: at the highest dose activity change, positive = activation, hits mostly activators. hit rate 2.8% among 210,000. AID 1458; note: % of control where 0% means no effect; nearly all actives have a fitted effect of over 55% in size
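qHTS luciferase splicing reporter: luminescence rises when SMN2 exon 7 is included in transfected HEK293 cells. Compound exposure lasted 30-36 h at 37C, with 4.5 mM final sodium butyrate as control, followed by a ONE-Glo read.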
ELG1 genotox: induces genotoxicity in HEK293T cells with luciferase-tagged ELG1; hit rate 1.3% among 330,000; AID 504466; HEK293T ELG1-luciferase reporter, luminescence, 16 h; Potency, µM (highest dose often 46 µM), inactives show at the highest dose activity change, positive = activation, usual class: activators; note: % of control where 0% means no effect; nearly all actives have a fitted effect of over 60% in size
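HEK293T cells expressing luciferase-tagged ELG1 were exposed to compound or DMSO vehicle for 16 hr at 37 °C and 5% CO2. Luciferase activity was then measured with ONE-Glo after 30 min at room temperature.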
Active calls of the source: *; ? = inconclusive; . = no result shown; [ ] = remark or other dose. Rows were chosen to be rich in hits. Some 7.4% of all compounds tested hit in one or more screens of this group. Calls come from the whole dose curve; as a rule, active = well fitted curve in the direction sought with a large enough effect; inconclusive = small, poorly fitted or top-dose-only effect, or another doubt; inactive = no such curve, though single readings can be large; an effect the other way counts as inactive or inconclusive. Potency is the fitted concentration of half-maximal effect.

SMILES | NPC1 promoter act | Rab9 prom act | FLuc counter | SMN2 splice enh | ELG1 genotox
CCC(=O)Nc1ccccc1-c1nc2ccccc2n(CC(=O)c2ccc(Cl)cc2)c1=O | . | . | -7% | . | .
COc1cccc(NC(=O)c2ccccc2C(F)(F)F)c1 | -5% | 4% | 0% | 10% | -1%
Cc1cc(NCCCn2ccnc2)n2ncc(-c3ccccc3)c2n1 | 0.4µM* | 0.11µM* | 0.34µM* | -38% | 0.29µM*
c1ccc(-n2cnnc2SCc2cn3ccsc3n2)cc1 | -8% | -7% | 3% | -5% | 1%
CC(C)(C)c1ccc(OCc2ccc(C(=O)Nc3cccnc3)o2)cc1 | 0.45µM* | 0.35µM* | 15µM* | . | ?
CN(C)c1ccc(-c2nc(-c3ccco3)no2)cc1[N+](=O)[O-] | . | . | -6% | . | .
COc1ccc(Nc2cc(C(=O)NCc3ccco3)c3ccccc3n2)c(OC)c1 | -3% | -3% | 15µM* | 4% | -6%
CN(C)/C=N/C(=S)Nc1ccc(Cl)cc1Cl | ? | ? | 19µM* | ? | 21µM*
Cc1c2cnn(CC(=O)NCc3ccc(F)cc3)c(=O)c2c(C)n1Cc1ccccc1Cl | . | . | 2% | -1% | .
COc1ccc(-c2cc(C(=O)Nc3c(C)n(C)n(-c4ccccc4)c3=O)c3ccccc3n2)cc1 | -9% | -1% | 15µM* | . | -21%
CC(C)c1nnc(NC(=O)c2cc3ccccc3o2)s1 | ? | 2µM* | 6.7µM* | . | ?
O=C(O)c1ccc(COc2ccccc2Cl)cc1 | 14% | 24% | 21µM* | 12% | 2%
O=C(NCc1cccs1)Nc1ccc(Cl)cc1 | ? | ? | ? | 10µM* | 11%
O=C(Nc1ccc2c(c1)OCO2)Nc1ccc(Cl)cc1Cl | ? | ? | 4.8µM* | ? | ?
Cc1ccc(Sc2ccc(N3CCCC(C(=O)Nc4ccc(Br)cc4)C3)nn2)cc1 (stereo not drawn) | . | . | ? | 8% | .
Cc1nc(N2CCOCC2)c2c(C(=O)N3CCN(c4cccc(C)c4C)CC3)c(C)oc2n1 | . | . | 0% | . | .
Cc1ccc(C)c(NC(=O)CN2CCN(C3CCCCC3)C(=O)C2=O)c1 | . | . | -2% | . | .
CCOC(=O)c1cccc(NC(=O)CCc2nnc3ccc(N4CCCCC4)nn23)c1 | -2% | -3% | 2% | . | 0%
CC(=O)Nc1ccc2ccccc2c1 | 21% | 15% | ? | 7% | ?
O=C(C[C@@H](c1ccccc1)N1CCCCC1)c1ccccc1 | . | . | . | -14%[9.22 µM] | .
O=C(CSc1n[nH]c(-c2ccccc2O)n1)N1CCOCC1 | 5% | 27% | 19µM* | 18% | 8%
CCc1nc2sc3c(=O)[nH]cnc3c2c2c1CSC(C)(C)C2 | -2% | -3% | -1% | . | 7%
O=C(c1cc(COc2cccc3cnccc23)on1)N1CCCC(CCCO)C1 (stereo not drawn) | -31% | -29% | 1% | . | -7%
Cc1ccc(C(=O)Nc2ccccc2C(=O)NC(Cc2c[nH]c3ccccc23)C(=O)O)cc1 (stereo not drawn) | 11% | 21% | 11µM* | 23% | 9%
CCOc1ccc(CNC(=O)COc2cc(=O)n(C)c3ccccc23)cc1 | . | . | -6% | 4% | .
SMILES | NPC1 promoter act | Rab9 prom act | FLuc counter | SMN2 splice enh | ELG1 genotox
CCC1CN(C(=O)N2CCC(C(=O)NCCCc3ccccc3)CC2)c2ccccc2O1 (stereo not drawn) | . | . | -1% | . | .
COc1ccccc1C(=O)CC(=O)c1ccccc1 | ? | 20% | 13µM* | . | ?
Cn1cccc1C(=O)OCC(=O)NCc1ccc2c(c1)OCO2 | -3% | 0% | . | . | 5%
N#C/C(=C\c1c[nH]c2ccccc12)C(=O)c1ccc(O)c(O)c1 | -5%[46.1 µM] | -20%[46.1 µM] | . | -41% | .
COc1ccc(C2c3c(n(C)c4ccccc34)C(=O)N2CC(=O)Nc2ccccc2Cl)cc1 (stereo not drawn) | . | . | -10% | . | .
Cc1ccccc1-c1noc(-c2cc(-c3ccc(F)cc3)n[nH]2)n1 | . | . | 6% | . | .
Cc1ccc(NC(=O)c2c(NC(=O)c3ccco3)sc3c2CCC(C(C)(C)C)C3)c(C)c1 (stereo not drawn) | . | . | -2% | -1% | .
CN(C)S(=O)(=O)c1cccc(NC(=O)c2ccc(S(=O)(=O)N3CCCCC3)cc2)c1 | -1% | 0% | 5% | . | -3%
Cc1ccc(C(=O)NC2CCC(C)CC2)s1 (stereo not drawn) | 0.89µM* | 0.4µM* | ? | . | ?
Cc1ccc(-c2ccc(SCC(=O)NC3CCCCC3)nn2)cc1 | ? | 28% | 2.7µM* | . | 10%
Cc1ccc(NC(=S)NC(=O)C2CCCC2)cc1C | 3.2µM* | 2.5µM* | 11µM* | . | ?
CCC(CC)C(=O)N1CCc2cc(OC)c(OC)cc2C1COc1ccccc1OC (stereo not drawn) | . | . | -4% | . | .
COc1cc(C(=O)N/N=C/c2ccc(OC(=O)c3ccccc3Cl)c(OC)c2)ccc1O | 1% | -11% | ? | . | -3%
O=C(Nc1nnc(SCc2ccccc2)s1)c1cccs1 | 24% | 21% | ? | ? | 15µM*
Cc1[nH]c2ccccc2c1/C=N/Nc1cccc(C(=O)O)c1 | 1.6µM* | 2µM* | 2.7µM* | . | ?
CCCOc1ccc(C(=O)CCC(=O)OCC(=O)N2CC(=O)Nc3ccccc32)cc1 | -2% | -7% | 17µM* | -2% | -1%
Cn1c(/C=C/c2ccc(Br)cc2)nc2ccccc2c1=O | 3.5µM* | ? | ? | . | ?
CCc1nnc(NC(=O)Cc2ccc(OC)c(OC)c2)s1 | -5% | -10% | -2% | -4% | 1%
COc1cc(C(=O)Nc2ccc3c(c2)nc(C)n3C)cc(OC)c1OC | -27% | -18% | 21µM* | . | ?
Cc1cc(/C=N/NC(=O)c2ccccn2)c(C)n1-c1cccc([N+](=O)[O-])c1 | 5% | 27% | ? | -5% | 8%
COC(=O)c1cccc(NC(=O)Cc2nc(-c3ccccc3)sc2-c2ccc(C)cc2)c1 | -7% | 6% | -1% | 5% | -3%
N[C@H](CS)C(=O)O | . | . | . | 3% | .
COC(=O)c1cc2oc(C)cc2n1Cc1ccc(Br)cc1F | . | . | 2% | -18% | .
O=C(Nc1ncccc1Cl)c1cc2ccccc2o1 | 2µM* | 1.6µM* | 5.4µM* | . | 7.3µM*
Cc1cc(NC(=O)c2ccc(Cn3nc(C)c(Br)c3C)o2)no1 | -4% | 1% | -1% | 20µM* | 5%
Fc1cccc(F)c1/C=N/Nc1ccccn1 | 26% | ? | ? | ? | 13%
O=C1NCCN/C1=C\C(=O)c1ccc(F)cc1 | 29% | ? | ? | . | 18%
O=C(NC(=S)NNC(=O)c1ccccc1O)c1ccc(F)cc1 | 0% | 3% | 27µM* | . | 2%
COC(=O)c1ccc(NC(=O)NC2CCCCC2)cc1 | ? | 16% | ? | 13µM* | 17%
Cc1cc2nc(-c3ccc(SCC(=O)Nc4ccc5c(c4)OCCO5)nc3)[nH]c2cc1C | 2.8µM* | 4µM* | 0.34µM* | ? | ?

Source: PubChem BioAssay (National Center for Advancing Translational Sciences (NCATS))
